Assay results as given in PubChem BioAssay (NCI).
Compounds without any hit were thinned out: in the full panel of roughly 83,000, 20% have a hit.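 Values shown are percent growth following 48 h exposure of cells in 96-well plates to a single concentration of compound; below 10 was considered active.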 Unmarked numbers belong to inactive results. Calls of active or inactive are those of the source.

system: SNB-19 CNS; experiment: NCI-60 one-dose screen, 48 h (100 = growth as untreated, 0 = no growth, -100 = all killed); settings: 10 µM unless noted

Structure (SMILES)	growth
Nc1nc2c(c(=O)[nH]1)C1(C(=O)Nc3ccccc31)c1c(nc(N)[nH]c1=O)N2	104%
COc1ccc(NS(=O)(=O)N2CCCCC2)cc1	96.4%
COc1ccc(-c2cc(-c3cccnc3)nc3sc(C(=O)Nc4ccccc4)c(N)c23)cc1OC	79.8%
C/C(=C\CCc1ccoc1)CC/C=C(\C)CCCNc1ccc(F)cc1	97.7%
Cc1cc2c(cc1C)[n+](Cc1ccc3ccccc3c1)cn2Cc1ccc2ccccc2c1	-77.2% (active)
CCN(CC)CCCCCCCNc1c2ccc(Cl)cc2nc2ccc(OC)cc12	-10.1% (active)
Cc1cc(C(=O)Nc2ccc3cc(CN4CCOCC4)ccc3n2)c(C)n1-c1ccccc1	77%
COc1cc(Cl)cc(-c2nn(-c3cccc(NC(=O)c4cc(C(F)(F)F)cc(C(F)(F)F)c4)c3)cc2-c2ccncc2)c1	86.4%
O=C(NCCNC(=O)Oc1cccc2ccccc12)Oc1cccc2ccccc12	94.5%
COC(=O)[C@H](Cc1cn(C)cn1)NC(=O)[C@H](C)NC(=O)Nc1cc(C(F)(F)F)cc(C(F)(F)F)c1	-82.5% [100 µM] (active)
O=C1CNc2cc(Cl)ccc2N1	107%
